From PubChem BioAssay
TEAD-YAP block: TEAD-YAP interaction inhibition. HEK-TIYL cells, TEAD-Gal4/YAP UAS-luciferase luminescence. AID 1259422. inhibition, % at 9.12 µM. 1.4% of 640,000 active; in the data active means inhibition above about 32%;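 further: 0% = median of test compound wells and 100% = reference inhibitor wells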
FBW7 act: human FBW7 E3 ligase activation, primary screen | Q969H0 | AlphaScreen FBW7–phospho-cyclin E peptide binding, activator screen | normalized activity (activation), % at 26.1 µM | 0.13% of 650,000 active | AID 1259310; in the data active means normalized activity above about 1.9%;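 further: purified mutant Fbw7 with reduced substrate affinity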
GPR151 ag: activators of human GPR151; PathHunter beta-arrestin GPR151 cells, luminescence; Q8TDV0; activation, % at 11.2 µM; 1% of 650,000 active; in the data active means activation above about 4.9%;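 further: 0% = median of compound wells and 100% = cells with positive control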
Target sequence (Q8TDV0 whole entry, looked up): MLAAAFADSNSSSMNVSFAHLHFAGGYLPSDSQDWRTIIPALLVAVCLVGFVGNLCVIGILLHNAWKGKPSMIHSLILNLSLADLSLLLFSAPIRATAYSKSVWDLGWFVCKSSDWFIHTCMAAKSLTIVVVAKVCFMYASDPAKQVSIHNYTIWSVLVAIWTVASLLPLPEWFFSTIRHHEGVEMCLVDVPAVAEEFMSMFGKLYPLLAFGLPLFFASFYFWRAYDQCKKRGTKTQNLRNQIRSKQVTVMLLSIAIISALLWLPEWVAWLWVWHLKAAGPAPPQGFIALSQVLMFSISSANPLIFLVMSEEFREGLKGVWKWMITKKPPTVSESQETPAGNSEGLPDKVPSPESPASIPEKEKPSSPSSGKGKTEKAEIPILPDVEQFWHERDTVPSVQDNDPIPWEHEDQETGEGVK
MITF primary: blocks human microphthalmia-associated transcription factor; O75030; 0.91% of 650,000 active; inhibition, % at 2.6 µM; AlphaScreen MITF homodimerization, bead proximity signal; in the data active means inhibition above about 50%;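 further: 0% = vehicle wells with protein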
GPR151 confirm: confirmation of human GPR151 activators. GPR151 PathHunter beta-arrestin cells, luminescence, 90 min; % of EA-reagent control over plate median. 6,700 tested, under 10 active. AID 1508609. activation, % at 11.2 µM. shares compounds with GPR151 ag;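 active means mean percent activation across replicates above the confirmation screen cutoff of 4.91%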
GPR119 counter: counter-screen for GPR151 activators: effect on human GPR119 | 0.3% of 6,700 active | GPR119 PathHunter beta-arrestin cells, luminescence, 90 min; 0 = compound-well median, 100 = enzyme-acceptor control | shares compounds with GPR151 ag | AID 1508611 | activation, % at 11.2 µM;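 active means mean percent activation in the counterscreen above 29.09%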;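 further: counterscreen on off-target GPR119 to flag nonselective hits from the GPR151 activator screen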
* marks the source's active call; other numbers are inactive results; . = no result given. Sampled rows, rich in hits. Any-hit rate of the full collection: about 3.5%.

SMILES	TEAD-YAP block	FBW7 act	GPR151 ag	MITF primary	GPR151 confirm	GPR119 counter
CC(C)CC(=O)N1CCC(c2nc3c(nnn3Cc3ccc(F)cc3)c(=O)[nH]2)CC1	2.0	-0.2	1.4	-0.5	.	.
Cc1ccc(NC(=O)Nc2ccccc2Cl)nc1	-31.1	0.3	-1.5	1.8	.	.
COc1ccccc1Cn1ccn(Cc2ccc(F)cc2)c(=O)c1=O	-6.1	0.5	-1.9	15.7	.	.
Cc1cc(NC(=O)CSc2nc3ccccc3c(=O)n2CC2CCC(C(=O)NCCc3ccccc3)CC2)n[nH]1 (stereo not given)	-3.0	0.0	1.1	-10.1	.	.
O=C(CCNC(=O)c1ccccc1Cl)NCCCN1CCOCC1	3.3	0.1	1.4	-3.6	.	.
O=C(Nc1ccc2oc(-c3cccc4c(Br)cccc34)nc2c1)c1cc([N+](=O)[O-])ccc1Cl	-6.1	0.0	-2.0	15.3	.	.
Nc1nc(N2CCC(N3CCOCC3)CC2)nc2c1ncn2Cc1ccc(C(F)(F)F)cc1	-11.1	0.0	6.4*	-7.8	-0.5	-1.3
CCC1Oc2ccc(C(=O)n3nc(C)cc3C)cc2N(CC(=O)C(C)(C)C)C1=O (stereo not given)	1.1	0.1	-1.7	13.4	.	.
O=C(NCCCN1CCOCC1)c1ccc2nc(N3CCOCC3)sc2c1	-7.4	-0.2	-1.2	1.8	.	.
C#CCOC(=O)CCCNc1ccc([N+](=O)[O-])cc1[N+](=O)[O-]	0.8	0.1	5.6*	14.7	-0.7	7.1
CCC1CCC2(CC1)SCC(=O)N2c1ccc(F)cc1 (stereo not given)	5.0	0.0	6.4*	8.8	-0.3	-7.6
Cn1c(NCCO)nc2c1c(=O)n(Cc1ccc(Cl)cc1)c(=O)n2C	-18.8	0.4	-0.1	16.7	.	.
CSc1nc2sccn2c(=O)c1C(=O)NC1CCC(O)CC1 (stereo not given)	2.5	0.0	6.8*	-4.9	0.2	8.6
CCC1CCC2(CC1)SCC(=O)N2c1ccccc1 (stereo not given)	2.3	-0.1	4.6	7.3	.	.
CC1=C(C(=O)NC(C)C)C2(CCCCC2)OC1=O	-3.9	-0.1	7.3*	-6.5	1.1	-7.2
Cc1cc(I)ccc1NC(=O)Cc1ccccc1	4.3	0.0	6.1*	-1.5	-0.4	-0.5
O=C(NCCc1ccccc1)c1ccc2c(=O)n(CCCN3CCCC3=O)c(=S)[nH]c2c1	-2.1	0.0	0.7	4.2	.	.
O=C(Nc1ccnn1C1CCN(Cc2ccccc2OCCO)CC1)c1cccc(F)c1	-6.3	0.0	5.9*	-10.0	0.5	-3.1
C=CCNC(=O)CN1CCC(O)(c2cccnc2)CC1	-8.5	-0.1	6.2*	-11.9	-0.6	-2.9
COC(=O)c1ccccc1NC(=O)COc1ccc(C=O)cc1	-0.4	-0.1	8.0*	1.1	0.3	-9.6
COc1ccc(/C=N/NC(=O)c2cccc(Br)c2)cc1	-66.0	-0.1	-0.3	2.8	.	.
N#Cc1ccc(NC(=O)CCC(=O)Nc2ccc(C#N)cc2)cc1	11.2	0.0	-1.2	-7.1	.	.
Cc1ccc(CN2C(=O)C3CCCN3c3ccc(C#N)cc32)cc1 (stereo not given)	-3.9	0.0	5.6*	-3.2	1.4	7.3
CCOc1ccc(C2Nc3ccccc3-c3nnc(SCc4ccccc4F)nc3O2)cc1OC (stereo not given)	-3.1	-0.2	5.8*	9.7	-0.3	15.4
COc1ccc(-c2ncc(CN3CCN(C4CCCC4)C(CCO)C3)cn2)cc1 (stereo not given)	-3.2	-0.1	-0.2	4.3	.	.
SMILES	TEAD-YAP block	FBW7 act	GPR151 ag	MITF primary	GPR151 confirm	GPR119 counter
Clc1ccc(Cn2ncc3c(N4CCCC4)ncnc32)cc1	-2.6	1.0	8.4*	9.0	0.0	5.6
O=C(Nc1ccc(F)cc1F)C1CCN(C(=O)c2ccc(Br)cc2)CC1	4.8	0.1	5.5*	8.5	-0.1	-1.7
CCCC(=O)Nc1ccc(NC(=O)c2cnccn2)cn1	-9.2	0.6	8.0*	-8.0	-1.0	-5.7
Cc1cc(O)ccc1N/C=C/C(=O)C(C)(C)C	-1.1	-0.3	-1.2	0.3	.	.
COc1ccc(S(=O)(=O)Nc2cccc([N+](=O)[O-])c2)c(Cl)c1Cl	13.5	-0.2	5.2*	-3.1	-0.6	-4.5
COCCCN1C(=O)c2cccc3cc(NC(C)=O)cc(c23)C1=O	11.1	0.1	-0.9	-12.3	.	.
COc1ccc(-c2nnc(SCC(=O)Nc3ccc(N4CCOCC4)cc3)o2)cc1	17.2	0.2	6.1*	-0.1	-0.8	-8.3
CC(=O)N(C)c1nnc(-c2ccccn2)s1	2.7	-0.1	7.8*	8.2	-0.5	6.8
Cc1cccc(N2CCN(C(=O)c3ccc4c(c3)NC(=O)c3ccccc3N4)CC2C)c1 (stereo not given)	-4.0	-0.1	1.8	1.1	.	.
Oc1ccc(Br)cc1-c1nnc2ccc3ccccc3n12	5.6	0.1	10.2*	15.4	0.0	14.4
CC1=C(C(=O)Nc2ccc(C)cn2)C(c2ccc(C)cc2)C2=C(CC(C)(C)CC2=O)N1 (stereo not given)	8.1	0.0	0.5	9.9	.	.
CCOCCn1cnc2sc(C(=O)Nc3cccc(C(F)(F)F)c3)c(C)c2c1=O	-5.4	0.0	0.2	5.5	.	.
COc1ccc(OC)c(CNCC2CCCO2)c1 (stereo not given)	0.2	0.0	0.7	13.4	.	.
CCC(Sc1nnc2c3cc(Br)ccc3n(C)c2n1)C(=O)Nc1ccc(S(N)(=O)=O)cc1 (stereo not given)	-9.8	0.4	8.5*	3.0	0.0	9.5
CCOc1cc(/C=C(\C#N)C(N)=O)ccc1OCc1ccc(Br)cc1	3.8	-0.1	-0.6	-3.2	.	.
COc1cccc(-n2nc(C(=O)Nc3ccc4c(c3)OCCO4)c3ccccc3c2=O)c1	-0.9	0.1	-0.1	2.5	.	.
O=C(N/N=C/c1ccccc1F)c1cccnc1	-3.1	0.4	7.1*	12.9	-0.8	-6.1
Cc1cc(N2CCOCC2)nc(NCc2ccccc2)n1	6.8	-0.1	0.9	12.8	.	.
O=C(C1CCC1)N1CCc2cc(S(=O)(=O)N3CCCc4ccccc43)ccc21	-11.5	0.1	6.5*	0.7	1.2	0.4
Cc1nn(C)c(Cl)c1CN1CCN(C2CCCCC2)C(CCO)C1 (stereo not given)	8.0	-0.1	8.9*	9.4	-0.4	-1.0
Cc1nc(C)n(-c2ccc(Nc3cc(-c4nn(-c5ccc(N(C)C)cc5)cc4-c4ccccc4)ccn3)cc2)n1	-12.8	-0.1	1.1	1.9	.	.
CCn1ccnc1CN1CCN(Cc2ccc(C)cc2)C(CCO)C1 (stereo not given)	1.4	0.0	3.4	20.9	.	.
COc1cc(C(=O)Nc2ccc(NC(=O)c3ccccc3F)nc2)cc(OC)c1OC	14.1	-0.2	0.5	4.2	.	.
COc1cc(C(=O)OCC2CC(c3ccccc3)=NO2)cc(OC)c1OC (stereo not given)	3.0	-0.5	5.4*	3.3	-0.7	-9.6
